Most compounds without a hit are left out; they make up all but 18% or so of the library.
IL-1B inflam inh – inhibitors of inflammasome signaling (IL-1 beta secretion); activity change, % at 57.5 µM; THP-1 LPS/ATP IL-1B secretion, AlphaLISA, 16 h; hits give low values; 360,000 tested, 4.7% active; in the data active means activity change below about -50%; inconclusive means mostly about -30% to -49%
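THP-1 cells pretreated 1 hr with compounds (up to 57.5 uM final), then stimulated with LPS (250 ng/mL final) plus ATP (1.25 mM final); secreted IL-1B measured by AlphaLISA after 16 hr, decreased signal indicating inhibition.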
TDP1 cell CPT – growth inhibition of DT40 Tdp1-/-;hTDP1 cells with camptothecin (screen for TDP1 inhibitors). chicken DT40 Tdp1-/-;hTDP1 cells + 20 nM CPT, ATP luminescence, 48 h. Potency, µM (titrated, usually from 46.2 µM), inactives show at the top dose activity change, negative = growth inhibition, usual class: inhibitors. 420,000 tested, 12% active; further: potency means the concentration at half of the fitted maximal effect; nearly all actives have a fitted effect of over 55% in size
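Chicken DT40 Tdp1-/- cells stably complemented with human TDP1 were seeded at 400 cells/well in medium containing 20 nM camptothecin, exposed to pin-transferred compounds, and grown at 37 °C for at least 48 hr. Viability was read as ATP luminescence.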
DT40 TDP1 no CPT – qHTS for Inhibitors of human tyrosyl-DNA phosphodiesterase 1 (TDP1): qHTS in cells in absence of CPT; DT40 Tdp1-/- hTDP1 cells, no CPT, ATP luminescence, 48 h; Potency, µM (doses to about 46.2 µM), for inactives: at the top dose activity change, negative = growth inhibition, most hits filed as inhibitors; 420,000 tested, 15% active; further: potency means the concentration at half of the fitted maximal effect; nearly all actives have a fitted effect of over 55% in size
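Compound effects on proliferation are scored in DT40 Tdp1-/-;hTDP1 cells in the absence of CPT. ATP levels (CellTiter-Glo luminescence) are recorded after a ≥48 hr, 37 °C incubation.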
VP16 counter – counter-screen for ROR gamma inhibitors: Gal4-VP16 reporter | Potency, µM (highest dose often 53.6 µM), for inactives: top-dose activity, negative = inhibition, usual class: inhibitors | AID 2546 | 310,000 tested, 3.5% active | Drosophila S2 Gal4-VP16 UAS-luciferase, luminescence, 20 h;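 further: Gal4-VP16 expression switched on by copper sulfate through the metallothionein promoter; potency means the concentration at half of the fitted maximal effect; nearly all actives have a fitted effect of over 50% in size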
LDHA inh – inhibitors of human lactate dehydrogenase A; AID 1347041; purified LDHA, NADH/diaphorase-resazurin fluorescence; hits give low values; P00338; activity change, % (values are at about 110 or 230 µM); 480,000 tested, 0.15% active; in the data active means activity change below about -30%; inconclusive means mostly about -25% to -30%;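 further: plate controls were DMSO wells for no effect and wells without enzyme for full effect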
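Human LDH5 at 2 nM final in Tris HCl pH 7.4 with 0.06 mM NADH and 0.2 mM pyruvate, reacted 5 minutes at room temperature. Remaining NADH coupled via diaphorase/resazurin; resorufin fluorescence read at 0 and 20 minutes, normalized to enzyme-free and DMSO wells.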
RORg inh – inhibitors of mouse ROR gamma transcriptional activity | Potency, µM (doses to about 53.6 µM), inactives show top-dose activity change, negative = inhibition, most hits filed as inhibitors | AID 2551 | P51450 | Drosophila S2 Gal4-RORgamma UAS-luciferase reporter, 20 h | 310,000 tested, 5.4% active; further: potency means the concentration at half of the fitted maximal effect; nearly all actives have a fitted effect of over 60% in size
Target sequence (P51450 whole entry, looked up, the tested form may be a part): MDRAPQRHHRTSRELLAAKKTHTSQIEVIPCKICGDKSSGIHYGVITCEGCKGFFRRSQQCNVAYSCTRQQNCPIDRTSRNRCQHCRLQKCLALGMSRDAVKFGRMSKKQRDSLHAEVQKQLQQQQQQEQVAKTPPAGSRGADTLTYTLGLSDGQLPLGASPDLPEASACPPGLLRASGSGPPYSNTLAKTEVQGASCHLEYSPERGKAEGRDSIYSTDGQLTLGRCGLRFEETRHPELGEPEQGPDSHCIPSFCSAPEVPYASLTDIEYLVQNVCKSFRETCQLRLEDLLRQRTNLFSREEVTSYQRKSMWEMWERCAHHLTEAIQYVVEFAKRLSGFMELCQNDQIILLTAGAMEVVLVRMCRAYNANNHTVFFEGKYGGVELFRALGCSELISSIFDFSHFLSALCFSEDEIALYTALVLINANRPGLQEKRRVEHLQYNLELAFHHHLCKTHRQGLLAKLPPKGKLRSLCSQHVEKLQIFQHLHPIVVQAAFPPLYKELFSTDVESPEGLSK
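Compounds are pin-transferred onto Drosophila Schneider cells expressing a copper-inducible Gal4–ROR gamma transactivation domain fusion. After 1 hr, copper sulfate is added to 700 uM final; luciferase is read 20 hr later.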
Numbers without * were called inactive; ! = not active in a repeat. Unless noted, the call rests on the fitted dose curve; in most records, active means well fitted curve in the direction sought with a large enough effect; inconclusive means small, poorly fitted or top-dose-only effect, or another doubt; inactive means no such curve, though single readings can be large; an effect the other way counts as inactive or inconclusive. Unless noted, on the % scale 0 is the no-effect control and ±100 the full control effect.

Results for CCCc1nn(-c2ccccc2)c2c1C(c1cccs1)C(C#N)=C(N)O2 (stereo unspecified) ?
IL-1B inflam inh: 1; TDP1 cell CPT: -5%; DT40 TDP1 no CPT: -1%; VP16 counter: 1%; LDHA inh: -1; RORg inh: 13µM*

What do the screens show for `Cc1ccc(NC(=O)C2CCN(C(=O)c3cnn(-c4ccccc4)c3-n3cccc3)CC2)cc1C`?
TDP1 cell CPT: 18µM*; DT40 TDP1 no CPT: inconclusive; LDHA inh: -1

What do the screens show for `CCc1ccccc1NC(=O)N1CCc2cc(OC)c(OC)cc2C1CC(=O)OC` (stereo unspecified)?
TDP1 cell CPT: inconclusive; DT40 TDP1 no CPT: 18µM*; LDHA inh: -8

How did CC(C)(C)c1ccc(C(=O)N2CCC2(C)C(=O)Nc2cccc3ccccc23)cc1 (stereo unspecified) do in these assays?
IL-1B inflam inh: -16; TDP1 cell CPT: 16µM*; DT40 TDP1 no CPT: 23µM*; LDHA inh: -4

What do the screens show for `Cc1ccc(C(C(=O)NC2CCCC2)N(C(=O)CNC(=O)c2ccco2)c2ccccc2)o1` (stereo unspecified)?
IL-1B inflam inh: -5; TDP1 cell CPT: 6%; DT40 TDP1 no CPT: 0%; VP16 counter: -14%; LDHA inh: -5; RORg inh: -18%

What do the screens show for `CCCCN1C(=O)C(O)(CC(=O)c2ccc(C)cc2C)c2cc(Br)ccc21` (stereo unspecified)?
TDP1 cell CPT: 16µM*; DT40 TDP1 no CPT: 16µM*; LDHA inh: -1

Results for CCOC(=O)c1noc2nc(C)n(CC(=O)Nc3cc(Cl)c(OC)cc3OC)c(=O)c12 ?
LDHA inh: -8

Results for CCOC(=O)C1(CCOc2ccccc2)CCN(Cc2ccc(F)c(OC)c2)CC1 ?
IL-1B inflam inh: -88*; TDP1 cell CPT: inconclusive; DT40 TDP1 no CPT: 6.5µM*; VP16 counter: -22%; LDHA inh: 0; RORg inh: inconclusive

How did COCC(=O)Nc1ccc(C)c(Cl)c1 do in these assays?
IL-1B inflam inh: 49; TDP1 cell CPT: -1%; DT40 TDP1 no CPT: -13%; VP16 counter: 3%; LDHA inh: 0; RORg inh: -4%

What do the screens show for `Cc1ccc(S(=O)(=O)NC2=C(N3CCN(c4ccccc4F)CC3)C(=O)c3ccccc3C2=O)cc1`?
IL-1B inflam inh: -64*!; TDP1 cell CPT: 23µM*; DT40 TDP1 no CPT: inconclusive; VP16 counter: -9%; LDHA inh: 11; RORg inh: 11%

Results for CC1=NN(C(N)=S)C(=O)C1N=Nc1ccc(C)cc1C (stereo unspecified) ?
VP16 counter: 1.1µM*; RORg inh: 0.5µM*

What do the screens show for `O=C(c1ccc2c(c1)N(Cc1ccccc1)C(=O)c1ccccc1S2)N1CCCC1`?
IL-1B inflam inh: -16; TDP1 cell CPT: 16µM*; DT40 TDP1 no CPT: 9.2µM*; VP16 counter: -15%; LDHA inh: -6; RORg inh: 6%

How did C/C(N)=C(/C#N)C(=O)CSc1nc2ccccc2c(=O)n1Cc1ccc(C)cc1 do in these assays?
IL-1B inflam inh: -12; TDP1 cell CPT: -29%; DT40 TDP1 no CPT: inconclusive; VP16 counter: 4µM*; LDHA inh: -8; RORg inh: 2.5µM*

How did COc1ccc2cc(C(=O)C3CCCN(Cc4cnc(C)s4)C3)ccc2c1 (stereo unspecified) do in these assays?
IL-1B inflam inh: -66*; TDP1 cell CPT: 23µM*; DT40 TDP1 no CPT: 16µM*; VP16 counter: -25%; LDHA inh: -4; RORg inh: inconclusive

What do the screens show for `Cc1oc(-c2nc(C#N)c(NCCCN(C)C)o2)cc1S(=O)(=O)N1CCCC1`?
LDHA inh: -7

What do the screens show for `COc1cccc(CCNC(=O)CCc2nnc(Cc3cc(OC)ccc3OC)o2)c1`?
IL-1B inflam inh: 22; TDP1 cell CPT: 1%; DT40 TDP1 no CPT: 13%; VP16 counter: -3%; LDHA inh: -7; RORg inh: 14%

How did COc1ccc(CN2CCCC(c3nc(-c4ccncc4)ncc3-c3ccccc3C)C2)c(OC)c1 (stereo unspecified) do in these assays?
TDP1 cell CPT: 2.6µM*; DT40 TDP1 no CPT: inconclusive

Results for O=C(CSc1nc2ccc(NC(=O)c3ccc(Br)cc3)cc2s1)NC1CC1 ?
LDHA inh: 10

What do the screens show for `CCOc1ccc(CNC(=O)Cn2ccc3cc(S(=O)(=O)N4CCCC4)ccc32)cc1`?
IL-1B inflam inh: 12; TDP1 cell CPT: -29%; DT40 TDP1 no CPT: -14%; VP16 counter: -2%; LDHA inh: -4; RORg inh: 26%

How did O=S(=O)(/C=C/c1ccccc1)NCc1nc2ccccc2s1 do in these assays?
LDHA inh: 11

What do the screens show for `CCO[C@@H]1OC(C(=O)NC2CC2)=C[C@H](C2CCCCC2)[C@H]1CCCO`?
IL-1B inflam inh: -20; TDP1 cell CPT: inconclusive; DT40 TDP1 no CPT: inconclusive; LDHA inh: -10

What do the screens show for `CC(C)(C)N1C(=O)c2ccc(C(=O)Nc3ccc(O)cc3)cc2C1=O`?
IL-1B inflam inh: inconclusive; TDP1 cell CPT: inconclusive; DT40 TDP1 no CPT: 16µM*; VP16 counter: inconclusive; LDHA inh: -1; RORg inh: -46%

How did COc1ccc(C(=O)NCC(c2cccs2)N2CCc3ccccc32)cc1OC (stereo unspecified) do in these assays?
IL-1B inflam inh: -12; TDP1 cell CPT: inconclusive; DT40 TDP1 no CPT: 21µM*; LDHA inh: -2

Results for CN(C)c1ccc(SSc2ccc(N(C)C)cc2)cc1 ?
LDHA inh: 11

How did Cc1csc2nc(COC(=O)c3ccc(NC(=O)C(C)Oc4ccccc4)cc3)cc(=O)n12 (stereo unspecified) do in these assays?
TDP1 cell CPT: inconclusive; DT40 TDP1 no CPT: inconclusive; LDHA inh: -4

How did O=C(O)c1cn(-c2ccccc2)nc1-c1cccnc1 do in these assays?
IL-1B inflam inh: 4; TDP1 cell CPT: 3%; DT40 TDP1 no CPT: -21%; VP16 counter: -2%; LDHA inh: -6; RORg inh: 8%

How did O=C(CCCN1C(=O)/C(=C/c2ccccc2Cl)SC1=S)NNC(=O)c1ccccc1Cl do in these assays?
IL-1B inflam inh: 19; TDP1 cell CPT: inconclusive; DT40 TDP1 no CPT: 21µM*; VP16 counter: 2.8µM*; LDHA inh: -3; RORg inh: 1µM*

How did C=C1C(=O)O[C@H]2C1CC[C@@](C)(O)C13C=CC(C)(C21)C1(C3)C(=O)O[C@@H]2C3C(C)=CCC3[C@](C)(O)C[C@H](OC(C)=O)C21 (stereo partly specified) do in these assays?
IL-1B inflam inh: -94*; TDP1 cell CPT: inconclusive; DT40 TDP1 no CPT: 16µM*; VP16 counter: 20%; LDHA inh: 2; RORg inh: 13%

High-throughput results deposited in PubChem by National Center for Advancing Translational Sciences (NCATS).
